Rows were chosen to be rich in hits. Some 2.9% of all compounds tested hit in one or more screens of this group.
N-glyco inh: increase of ERlucT glycosylation luciferase signal, primary screen, N-linked glycosylation inhibitor project, D54 ERlucT cells, luminescence, set 2; D54 ERlucT glycosylation luciferase reporter, 24 h; percent of 100 nM tunicamycin response; AID 588692, 2011; hit rate 0.23% among 360,000; reporter increase, % at 12.5 µM;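 active = mean luciferase reporter signal, scaled so untreated is 0 and the glycosylation-blocking control 100, at or above a set limit in every replicate; inconclusive = mean reaches the limit but not every replicate does; inactive = mean below the limit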;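 also: luciferase carries N-glycosylation sites so blocking glycosylation raises the light; 0% = median of neutral control wells and 100% = median of 100 nM tunicamycin wells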
esBAF inh: Bmi1 luciferase reporter increase in mESCs, primary screen, esBAF inhibitor project, mouse ES cells, Bmi1 luciferase knock-in, single point. 24 h; 100% = twice the neutral-well signal. hit rate 2% among 350,000. reporter increase, % at 12.5 µM; in the data active = activation above about 40%; inconclusive = no clear call, values can overlap the other calls;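 also: 0% = median of the plate's neutral control wells and 100% = double that signal; a rise in the Bmi1 reporter signal indicates esBAF inhibition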
Vif inh: HIV Vif self-association inhibitors, primary screen, imaging, HEK293T, single point; HEK293T cells, Vif self-association by quenched fluorescence, 24 h; inhibition, % at 7.49 µM; AID 602346, 2012; hit rate 0.35% among 340,000; in the data active = inhibition above about 50%, passing the limit was not always enough; inconclusive = no clear call, values can overlap the other calls; inactive = below about 31%
Wnt bcat act: Wnt/beta-catenin pathway activators, primary screen, cell-based, plate reader, single point; Wnt/beta-catenin reporter cell assay, activator; activation, % at 9.35 µM; hit rate 1.2% among 300,000; AID 743398, 2014; in the data active = activation above about 30%, passing the limit was not always enough; inconclusive = no clear call, values can overlap the other calls;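 also: 0% = neutral control wells and 100% = positive control wells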
MITF TRPM1 HTS: activators of MITF-driven TRPM1 promoter reporter, primary screen, cell-based, SK-MEL-5, luciferase, single point; activation, % at 12.5 µM; hit rate 0.75% among 300,000; SK-MEL-5 TRPM1-promoter luciferase, 24 h; % of positive control, neutral wells = 0;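 active = mean activation of at least 80% with every replicate also reaching 80%; inconclusive = mean reaches 80% but some replicate falls short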;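 also: 0% = neutral control wells and 100% = parthenolide positive control wells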
PvdQ acylase: P. aeruginosa PvdQ acylase inhibitors, primary screen, biochemical, fluorescence, plate reader and imaging, single point. hit rate 0.063% among 340,000. purified PvdQ acylase. inhibition, % at 10 µM; in the data active = inhibition above about 30%, passing the limit was not always enough; inconclusive = no clear call, values can overlap the other calls;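 also: 0% = vehicle neutral wells and 100% = reference inhibitor wells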
* = called active by the depositor; ? = inconclusive; / = not tested or not shown.

SMILES	N-glyco inh	esBAF inh	Vif inh	Wnt bcat act	MITF TRPM1 HTS	PvdQ acylase
Cc1[nH]c2ccc(OCc3ccccc3)cc2c1CCN1C(=O)OC(C)(C)C1(C)O (stereo not given)	1	2	9	-3	/	7
C[C@H]1CN([C@@H](C)CO)C(=O)c2cccc(NC(=O)C3CCCCC3)c2O[C@@H]1CN(C)Cc1ccc(Cl)c(Cl)c1	/	-1	/	/	/	/
CCCNC(=O)N1C[C@H](C)[C@@H](OC)CN(C)C(=O)c2cc(NC(=O)CCC)ccc2OC[C@H]1C	/	-6	/	/	/	/
COc1ccc2nc(NC(=O)c3ccccc3O)sc2c1	-12	8	-9	38*	88*	0
CCc1cc(C=NC2CCCCC2)c(O)s1	0	51*	-2	/	/	1
CCOC(=O)Cc1nc2ccccc2[nH]1	1	10	-5	/	-13	-11
COc1ccc(Oc2nc(Oc3ccc(OC)cc3)nc(Oc3ccc(OC)cc3)n2)cc1	-1	-5	19	-4	/	-1
O=C(NCCc1cccs1)c1cccs1	-3	61*	-3	11	?	-5
O=C(Nc1cccnc1Cl)c1ccc(Cl)cc1	-1	?	-6	10	49	3
Cc1ccc(CNC(=O)COC(=O)C2CCN(S(=O)(=O)c3cccs3)CC2)cc1	2	2	/	96*	-2	-7
CCCNC(=O)N(C)C[C@@H]1Oc2ncc(C3=CCCCC3)cc2C(=O)N([C@@H](C)CO)C[C@@H]1C	/	-6	/	/	/	/
OC(CNCc1ccccc1Cl)COc1ccc(F)cc1 (stereo not given)	-1	5	65*	0	12	-7
COc1ccccc1N/C=C/c1onc(C)c1[N+](=O)[O-]	-20	/	3	-2	-4	-1
NNc1nc2c(-c3ccc(Cl)cc3)nnn2c2ccccc12	-6	/	-5	0	43	6
O=C(Nc1nc2cc3c(cc2s1)OCCO3)c1cccs1	-18	-57	0	32*	-15	0
C[C@@H]1CN([C@H](C)CO)C(=O)c2cc(C3=CCCC3)cnc2O[C@@H]1CN(C)Cc1cccc(F)c1	/	0	/	/	/	/
C[C@@H]1CN([C@H](C)CO)S(=O)(=O)c2ccc(C#CC3CC3)cc2O[C@@H]1CN(C)S(C)(=O)=O	/	5	/	/	/	/
COc1ccc(C(=O)C=Cc2ccc(OCc3ccccc3)c(OC)c2)cc1OC	51*	16	-14	2	/	/
O=C(O)C1CC(c2ccccc2)=Nc2ccccc2S1 (stereo not given)	-3	52*	-2	-2	51	-3
O=C(NNC(=O)c1cc2ccccc2oc1=O)c1ccccc1	-1	55*	79*	9	/	-10
O=C(Nc1nccs1)c1cc(S(=O)(=O)N2CCCCC2)ccc1Cl	1	-2	/	/	-4	-15
Cc1cc(C(=O)C(=O)O)c(C)n1-c1ccc(Cl)cc1	2	-2	11	-1	4	4
CN1CCN(C(=O)C[C@H]2CC[C@@H]3[C@H](COC[C@@H](O)CN3C(=O)Nc3ccc4c(c3)OCO4)O2)CC1	/	3	/	/	/	/
CCOCCCNC(=O)/C(C#N)=C/c1cc(Br)c(O)c(Br)c1	30*	8	17	/	-18	9
COc1ccc(NC(=O)c2ccccc2)cc1	-1	21	3	28	108*	0
SMILES	N-glyco inh	esBAF inh	Vif inh	Wnt bcat act	MITF TRPM1 HTS	PvdQ acylase
COc1cccc(Nc2ncnc3c2cnn3-c2cccc(C)c2)c1	3	56*	-12	/	/	-7
COC(=O)C[C@@H]1CC[C@@H]2[C@H](COc3ccc(NC(=O)c4cc(C)on4)cc3C(=O)N2C)O1	/	-14	/	/	/	/
O=C(Nc1ccc(Cl)c(-c2nc3ccccc3[nH]2)c1)c1ccc2c(c1)OCO2	0	/	-12	0	7	-4
C#CCn1c(=NC(=O)c2ccc(Cl)s2)sc2cccc(OC)c21	2	50*	-2	-6	65	-4
O=C(NCCc1ccccc1)c1cccc([N+](=O)[O-])c1	-3	56*	2	/	94*	-5
CCOC(=O)c1cc2ccc3ccccc3c2s1	-3	75*	6	/	53	17
Cc1nc(C(=O)Nc2ccccc2)sc1C1(C)CC(c2cccnc2)=NO1 (stereo not given)	0	46*	16	22	53	-10
COc1cc(-c2cc(=O)c3ccccc3o2)ccc1O	1	38	-4	28	/	21
CCCC(=O)Nc1ccc(C(=O)COC(=O)C2CC2)cc1	0	39	7	48*	73	8
Cc1occc1C(=O)N/N=C/C=C/c1ccc(N(C)C)cc1	3	61*	3	11	48	0
C[C@H]1CN([C@@H](C)CO)C(=O)c2cc(-c3ccccc3)cnc2O[C@H]1CN(C)C(=O)c1ccccc1F	/	-1	/	/	/	/
O=c1cc(-c2cccc(F)c2)oc2ccccc12	1	51*	-8	-1	30	-10
CN1CCCCN2[C@@H](CO)[C@H](c3ccc(-c4ccccc4)cc3)[C@@H]2C1	/	0	/	/	/	/
CN(C)CC(=O)Nc1ccc2c(c1)[C@H]1C[C@@H](CC(=O)NCc3ccccc3)O[C@H](CO)[C@H]1O2	/	-2	/	/	/	/
O=c1[nH]c(Cc2cccs2)nc2scc(-c3ccc(Cl)cc3)c12	-4	72*	-14	20	94*	-2
CC(=O)c1cccc(Nc2cc(C)nc3c(C)cc(C)cc23)c1	67*	/	-5	/	3	-2
O=C(COC(=O)c1ccc(O)cc1)c1ccc2c(c1)OCCO2	-4	38	-3	38*	79	5
Cc1cc(Nc2ccc(Cl)cc2)nc(N)n1	0	36	-3	/	53	-14
COCCNC(=O)C(=O)Nc1cccc(Br)c1	1	57*	/	5	54	6
COc1cccc(C(=O)Nc2ccccc2)c1	3	52*	-2	/	/	-5
O/N=C/c1ccccc1OCc1ccccc1Cl	-2	8	/	/	7	-10
COc1ccc(/C=C2\COc3ccccc3C2=O)c(OC)c1	9	63*	16	-5	37	-11
COc1ccc(NC(=O)c2ccc(-c3c(C)noc3C)c3ccoc23)cc1	3	56*	20	23	/	/
Cc1ccc(OCc2ccc(C(=O)O)o2)cc1C	0	?	9	30	19	-6
CCN(CC)S(=O)(=O)c1ccc2nc(NC(=O)c3cccs3)sc2c1	-1	/	-14	/	39	20
C[C@@H]1CN([C@H](C)CO)C(=O)Cc2cc(NS(=O)(=O)c3ccccc3)ccc2O[C@@H]1CN(C)C(=O)Nc1ccc(C(F)(F)F)cc1	/	-4	/	/	/	/
COc1cccc(CNC(=O)c2cc3c(c(-c4cccc(-c5ccncc5)c4)n2)[C@H](CCO)N([S@@](=O)C(C)(C)C)C3)c1	/	-3	/	/	/	/

Bioassay records deposited in PubChem BioAssay by Broad Institute.
